Test results taken from PubChem BioAssay (NCI).
Several values for one entry are separate records, joined by “and”; a condition that tells them apart may be missing. Equal values may be shown once. Compounds without any hit were thinned out: in the full panel of roughly 79,000, 15% have a hit. More than one record can exist for a structure, and the calls need not agree. Activity calls are given as the source filed them. Cut-off read from the data, not from the text of the source: active = growth inhibition above about 70%; inactive = the rest.

Assays:
[1] = NCI Yeast Anticancer Drug Screen. Data for the wt2 strain (AID 169);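 note: 0% = growth of vehicle-treated yeast cultures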; details: S. cerevisiae wt2 strain growth inhibition, stronger effect = higher value
Summary of the method: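 Genetically defined yeast strains from a DNA-repair/cell-cycle panel were used. Compound-exposed yeast growth was measured, and the inhibition was calculated relative to vehicle treatment.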

[2] = NCI Yeast Anticancer Drug Screen. Data for the mlh1 strain (AID 171);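 note: 0% = growth of vehicle-treated control cultures of the same strain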; details: S. cerevisiae mlh1 strain growth inhibition, stronger effect = higher value
Summary of the method: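 Here the genetically defined yeast mutant is grown with each compound, and the extent to which its growth falls below that of vehicle-exposed cells is reported.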

[3] = NCI Yeast Anticancer Drug Screen. Data for the sgs1 strain (AID 173);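 note: 0% = growth of vehicle-only control cultures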; details: S. cerevisiae sgs1 mutant, stronger effect = higher value
Summary of the method: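 Relative growth inhibition, referenced to vehicle, was determined in a yeast strain with a defined alteration affecting DNA damage repair or cell cycle control after compound exposure.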

[4] = NCI Yeast Anticancer Drug Screen. Data for the mlh1 rad18 strain (AID 175); details: S. cerevisiae mlh1 rad18 strain growth inhibition, stronger effect = higher value
Summary of the method: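 In this whole-cell yeast screen, a strain with altered DNA damage repair is challenged with compound, and its growth is measured against matched vehicle-treated controls.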

[5] = NCI Yeast Anticancer Drug Screen. Data for the rad18 strain (AID 177); details: S. cerevisiae rad18 mutant growth inhibition, stronger effect = higher value
Summary of the method: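 Screen uses a yeast strain with a defined lesion in DNA damage repair; compound effect is read as loss of growth compared to untreated vehicle cultures.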

[6] = NCI Yeast Anticancer Drug Screen. Data for the rad52 strain (AID 147);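 note: 0% = growth of vehicle-treated control cultures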; details: S. cerevisiae rad52 mutant growth inhibition, stronger effect = higher value
Summary of the method: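 Measured: yeast growth inhibition. System: strain with a defined DNA damage repair alteration. Reference: vehicle-treated control cultures.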

[7] = NCI Yeast Anticancer Drug Screen. Data for the wt1 strain (AID 149);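 note: 0% = growth of vehicle-treated wt1 cultures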; details: S. cerevisiae wt1 strain (SPY 50644) growth inhibition, stronger effect = higher value
Summary of the method: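 The wt1 strain was treated with compounds, and growth was compared with vehicle-treated cultures to give inhibition.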

[8] = NCI Yeast Anticancer Drug Screen. Data for the rad50EPP+ strain (AID 151);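 note: 0% = growth of vehicle-treated control cultures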; details: S. cerevisiae rad50 mutant strain, stronger effect = higher value
Summary of the method: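 One strain with a rad50 alteration (rad50EPP+) was compound-treated, its growth then compared to that of vehicle controls.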

[9] = NCI Yeast Anticancer Drug Screen. Data for the mgt1 strain (AID 153); details: S. cerevisiae mgt1 mutant growth inhibition, stronger effect = higher value
Summary of the method: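 After exposure of the mgt1 yeast mutant to compound, growth was measured and reported as inhibition compared with vehicle controls.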

[10] = NCI Yeast Anticancer Drug Screen. Data for the rad50 strain (AID 155);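 note: 0% = growth of vehicle-only cultures of the same strain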; details: S. cerevisiae rad50 strain growth inhibition, stronger effect = higher value
Summary of the method: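 Cells are treated with compound, grown, and their growth is then scored against vehicle-only cultures of the same repair-deficient yeast strain.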

[11] = NCI Yeast Anticancer Drug Screen. Data for the mec2-1 strain (AID 157); details: S. cerevisiae mec2-1 strain, stronger effect = higher value
Summary of the method: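 Test agents were screened against the mec2-1 yeast strain, with defined DNA repair or cell cycle alteration. Growth was scored as inhibition against vehicle-only controls.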

[12] = NCI Yeast Anticancer Drug Screen. Data for the rad14 strain (AID 159);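 note: 0% = growth of vehicle-treated control cultures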; details: S. cerevisiae rad14 strain growth inhibition, stronger effect = higher value
Summary of the method: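 Readout: yeast growth inhibition, referenced to vehicle-only cultures. Strain bears a defined alteration in DNA damage repair.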

[13] = NCI Yeast Anticancer Drug Screen. Data for the sgs1 mgt1 strain (AID 161);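 note: 0% = growth of cultures given vehicle only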; details: S. cerevisiae sgs1 mgt1 strain, stronger effect = higher value
Summary of the method: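 Test agents were incubated with a DNA-repair-mutant yeast strain. Growth was then read and compared against vehicle-treated controls.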

[14] = NCI Yeast Anticancer Drug Screen. Data for the CLN2oe strain (AID 163);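 note: 0% = growth of vehicle-only control cultures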; details: S. cerevisiae CLN2oe strain, stronger effect = higher value
Summary of the method: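 Here, growth inhibition in a cell-cycle-altered yeast strain after compound exposure was quantified against vehicle control growth.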

[15] = NCI Yeast Anticancer Drug Screen. Data for the cln2 rad14 strain (AID 165);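 note: 0% = growth equal to vehicle treated cultures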; details: S. cerevisiae cln2 rad14 strain, stronger effect = higher value
Summary of the method: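 Growth of compound-exposed yeast (cln2 rad14 genotype) measured and expressed as inhibition relative to vehicle.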

[16] = NCI Yeast Anticancer Drug Screen. Data for the bub3 strain (AID 167); details: S. cerevisiae bub3 mutant strain, stronger effect = higher value
Summary of the method: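 Part of a panel of yeast mutants defective in DNA damage repair or cell cycle regulation. Each strain is grown with compound, and inhibition is calculated relative to solvent-treated cultures.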

[17] = at 5.0 µM (retest, dose inferred, filed as 0.5)
[18] = at 50.0 µM (retest, dose inferred, filed as 5.0)

Measured: growth inhibition

CCC1(O)C(=O)OCc2c1cc1n(c2=O)Cc2cc3ccccc3nc2-1 (centres undefined)
active: [4]; [18] 70%
inactive: [1]; at 1.2 µM 6% | [1]; at 3.7 µM 4% | [1]; at 11.0 µM -1% | [1]; at 33.0 µM 1% | [1]; at 100.0 µM 10% | [2]; at 1.2 µM -5% | [2]; at 3.7 µM 13% | [2]; at 11.0 µM 15% | [2]; at 33.0 µM 2% | [2]; at 100.0 µM 15% | [3]; at 1.2 µM 1% | [3]; at 3.7 µM 15% | [3]; at 11.0 µM 23% | [3]; at 33.0 µM 35% | [3]; at 100.0 µM 48% | [4]; [17] 36% | [4]; at 50.0 µM -27.3% | [5]; at 1.2 µM -6% | [5]; at 3.7 µM 15% | [5]; at 11.0 µM 21% | [5]; at 33.0 µM 4% | [5]; at 100.0 µM 7%

C[C@]12CC[C@H](O)CC1=CC[C@@H]1[C@@H]2CC[C@]2(C)C(=O)CC[C@@H]12
inactive: [6]; at 1.2 µM -54% | [6]; at 3.7 µM -47% | [6]; at 11.0 µM -46% | [6]; at 33.0 µM 69% | [7]; at 1.2 µM -44% | [7]; at 3.7 µM -65% | [7]; at 11.0 µM -70% | [7]; at 33.0 µM 50% | [8]; at 1.2 µM -64% | [8]; at 3.7 µM 4% | [8]; at 11.0 µM 0% | [8]; at 33.0 µM 36% | [8]; at 100.0 µM 65% | [9]; at 1.2 µM -65% | [9]; at 3.7 µM -68% | [9]; at 11.0 µM -62% | [9]; at 33.0 µM 52% | [10]; at 1.2 µM -73% | [10]; at 3.7 µM -41% | [10]; [17] 58% | [10]; at 11.0 µM -57% | [11]; at 1.2 µM -94% | [11]; at 3.7 µM -71% | [11]; [17] 56% | [11]; at 11.0 µM -66% | [12]; at 1.2 µM -57% | [12]; at 3.7 µM -52% | [12]; at 11.0 µM -39% | [13]; [17] -7% | [14]; at 1.2 µM -16% | [14]; at 3.7 µM 2% | [14]; at 11.0 µM 8% | [14]; at 33.0 µM 54% | [15]; [17] 64% | [16]; at 1.2 µM -23% | [16]; at 3.7 µM -36% | [16]; [17] 20% | [16]; at 11.0 µM -17% | [1]; at 1.2 µM -52% | [1]; at 3.7 µM -42% | [1]; at 11.0 µM -37% | [1]; at 33.0 µM 59% | [2]; at 1.2 µM -51% | [2]; at 3.7 µM -81% | [2]; at 11.0 µM -49% | [2]; at 33.0 µM 37% | [3]; at 1.2 µM -75% | [3]; at 3.7 µM -56% | [3]; at 11.0 µM -65% | [4]; [17] 37% | [5]; at 1.2 µM -29% | [5]; at 3.7 µM -24% | [5]; at 11.0 µM -7%
active: [6]; at 100.0 µM 90% | [7]; at 100.0 µM 87% | [9]; at 100.0 µM 96% | [10]; at 33.0 µM 78% | [10]; [18] 98% | [10]; at 50.0 µM 88.5% | [10]; at 100.0 µM 91% | [11]; at 33.0 µM 79% | [11]; [18] 98% | [11]; at 50.0 µM 87.8% | [11]; at 100.0 µM 90% | [12]; at 33.0 µM 77% | [12]; at 100.0 µM 96% | [13]; [18] 80% | [13]; at 50.0 µM 88.1% | [14]; at 100.0 µM 94% | [15]; [18] 75% | [15]; at 50.0 µM 88.5% | [16]; at 33.0 µM 72% | [16]; [18] 78% | [16]; at 50.0 µM 86.2% | [16]; at 100.0 µM 92% | [1]; at 100.0 µM 92% | [2]; at 100.0 µM 97% | [3]; at 33.0 µM 77% | [3]; at 100.0 µM 97% | [4]; [18] 99% | [4]; at 50.0 µM 87.7% | [5]; at 33.0 µM 78% | [5]; at 100.0 µM 95%

COc1ccc([N+]2=NC(c3ccc([N+](=O)[O-])cc3)=NN(c3ccccc3)C2)cc1
82% (active) and 58% (inactive): [8]; at 100.0 µM
inactive: [6]; at 1.2 µM -3% and -1% | [6]; at 3.7 µM -1% and 1% | [6]; at 11.0 µM 1% and 2% | [6]; at 33.0 µM 37% and 12% | [7]; at 1.2 µM 1% | [7]; at 3.7 µM 0% | [7]; at 11.0 µM -3% and -5% | [7]; at 33.0 µM 1% and -2% | [8]; at 1.2 µM -10% and -9% | [8]; at 3.7 µM -4% and -5% | [8]; at 11.0 µM 3% and 4% | [8]; at 33.0 µM 32% and 9% | [9]; at 1.2 µM -1% | [9]; at 3.7 µM -2% and -6% | [9]; at 11.0 µM -1% and 2% | [9]; at 33.0 µM 43% and -6% | [10]; at 1.2 µM -6% and -5% | [10]; at 3.7 µM -16% | [10]; [17] 8% and 7% | [10]; at 11.0 µM -17% and -13% | [10]; at 33.0 µM 34% and 11% | [10]; [18] 52% and 31% | [11]; at 1.2 µM -5% and -1% | [11]; at 3.7 µM -5% and -2% | [11]; [17] -10% and -3% | [11]; at 11.0 µM -5% and 1% | [11]; at 33.0 µM 6% and 5% | [11]; [18] 21% and 4% | [12]; at 1.2 µM 2% | [12]; at 3.7 µM 1% | [12]; at 11.0 µM 4% and 2% | [12]; at 33.0 µM 14% and 9% | [13]; [17] 2% and -1% | [13]; [18] 22% and 50% | [14]; at 1.2 µM 0% and 5% | [14]; at 3.7 µM -3% and 0% | [14]; at 11.0 µM -7% and 4% | [14]; at 33.0 µM 21% and 9% | [15]; [17] 5% and -13% | [15]; [18] 48% and 43% | [15]; at 50.0 µM 51% and 38.8% | [16]; at 1.2 µM 5% and 1% | [16]; at 3.7 µM 17% and 4% | [16]; [17] 15% and 17% | [16]; at 11.0 µM 17% and 9% | [16]; at 33.0 µM 35% and 5% | [1]; at 1.2 µM 0% and 1% | [1]; at 3.7 µM -1% | [1]; at 11.0 µM -2% | [1]; at 33.0 µM 27% and 7% | [2]; at 1.2 µM 0% | [2]; at 3.7 µM -2% and -3% | [2]; at 11.0 µM -1% and -3% | [2]; at 33.0 µM 14% and 16% | [3]; at 1.2 µM -2% and -3% | [3]; at 3.7 µM 3% and -1% | [3]; at 11.0 µM 8% | [3]; at 33.0 µM 48% and 42% | [4]; [17] 4% and 9% | [4]; [18] 67% and 51% | [5]; at 1.2 µM -8% and -5% | [5]; at 3.7 µM -2% and -3% | [5]; at 11.0 µM 12% and 15% | [5]; at 33.0 µM 34% and 33%
92% (active) and 59% (inactive): [2]; at 100.0 µM
91% (active) and 63% (inactive): [12]; at 100.0 µM
92% (active) and 50% (inactive): [11]; at 100.0 µM
active: [6]; at 100.0 µM 91% | [7]; at 100.0 µM 94% and 89% | [10]; at 50.0 µM 78.3% and 73.8% | [10]; at 100.0 µM 90% and 88% | [11]; at 50.0 µM 75.2% and 70.8% | [14]; at 100.0 µM 90% and 70% | [16]; [18] 84% and 88% | [16]; at 50.0 µM 90.5% and 91.4% | [1]; at 100.0 µM 93% | [3]; at 100.0 µM 93% and 92% | [4]; at 50.0 µM 87.9% and 86.3% | [5]; at 100.0 µM 90% and 87%
93% (active) and 41% (inactive): [9]; at 100.0 µM
90% (active) and 56% (inactive): [16]; at 100.0 µM
78.8% (active) and 63.6% (inactive): [13]; at 50.0 µM
